# G9a inh: inhibitors of human histone lysine methyltransferase G9a; Q96KQ7; G9a H3K9 monomethylation, AlphaScreen, 2 h; Potency, µM (top dose mostly 102 µM), hits mostly inhibitors; 350,000 compounds, 8.8% hits; note: nearly all actives have a fitted effect of over 75% in size
#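 Readings reflect AlphaScreen signal from monomethyl-H3K9 antibody detection. HMT at 20 nM; substrate b-H3K9 500 nM; cofactor SAM 20 uM; 2 h RT reaction; compounds tested as titrations in qHTS with 15 min preincubation.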
# BAZ2B block: BAZ2B (human) inhibition. Q9UIF8. AlphaScreen BAZ2B-H3K14Ac peptide displacement. Potency, µM (top dose mostly 114 µM), hits mostly inhibitors. 360,000 compounds, 4.4% hits; note: nearly all actives have a fitted effect of over 60% in size
#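 AlphaScreen displacement: compounds (up to 110uM) incubated 30 min at room temperature with a preformed 50 nM BAZ2B/50 nM biotinylated H3K14Ac peptide complex in PBS pH 7.4 with Tween-20. Donor and acceptor beads at 10 ug/mL final added, 20 min light-protected before reading.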
# Six1-Eya2 blk: inhibitors of human Six1/Eya2 interaction | AlphaScreen GST-Six1/His-Eya2 binding, biochemical; hits give low values | Q15475+O00167 | 360,000 compounds, 0.56% hits | activity change, % (test concentration not listed); in the data active = activity change below about -65%; inconclusive = mostly about -30% to -63%
#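 AlphaScreen luminescence read after one hour at 37 °C in darkness. Pin-transferred compounds met GST-Six1 and His-Eya2 protein (5X stock 250 nM/500 nM) plus glutathione donor and Ni-chelate acceptor beads (5X, 50 ug/mL).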
# CtBP-E1A inh: blocks the CtBP interaction with E1A; AlphaScreen GST-E1A/His-CtBP binding, 1536-well; hits give low values; activity change, % (concentration not given with the values); 340,000 compounds, 0.49% hits; AID 651724; in the data active = activity change below about -65%; inconclusive = mostly about -30% to -63%
#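 Homogeneous bead-based format: GST-tagged E1A captured on glutathione donor beads, His-tagged CtBP on nickel acceptor beads; compounds precede bead addition by 2 h at 37 °C.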
# HP1b binding inh: HP1-beta chromodomain-methylated histone interaction inhibition | P83916 | AlphaScreen HP1-beta / biotin-H3K9me3 peptide binding | Potency, µM (top dose mostly 114 µM), most hits filed as inhibitors | 390,000 compounds, 0.56% hits | AID 540317; note: nearly all actives have a fitted effect of over 70% in size
#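 Compound inhibition of the preformed complex between 50 nM HP1-beta and 50 nM biotinylated H3K9me3 peptide was read by AlphaScreen. Buffer was PBS pH 7.4 with 0.01% Tween-20. Incubations ran 30 min at room temperature, with 10 ug/mL donor/acceptor beads.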
# JMJD2A Tudor: JMJD2A Tudor domain (human) inhibition; O75164; AlphaScreen JMJD2A-Tudor / H3K4me3 peptide binding; Potency, µM (highest dose often 114 µM), hits mostly inhibitors; 390,000 compounds, 4.4% hits; AID 504339; note: nearly all actives have a fitted effect of over 50% in size
# Target sequence (O75164 whole entry, looked up, the tested form may be a part): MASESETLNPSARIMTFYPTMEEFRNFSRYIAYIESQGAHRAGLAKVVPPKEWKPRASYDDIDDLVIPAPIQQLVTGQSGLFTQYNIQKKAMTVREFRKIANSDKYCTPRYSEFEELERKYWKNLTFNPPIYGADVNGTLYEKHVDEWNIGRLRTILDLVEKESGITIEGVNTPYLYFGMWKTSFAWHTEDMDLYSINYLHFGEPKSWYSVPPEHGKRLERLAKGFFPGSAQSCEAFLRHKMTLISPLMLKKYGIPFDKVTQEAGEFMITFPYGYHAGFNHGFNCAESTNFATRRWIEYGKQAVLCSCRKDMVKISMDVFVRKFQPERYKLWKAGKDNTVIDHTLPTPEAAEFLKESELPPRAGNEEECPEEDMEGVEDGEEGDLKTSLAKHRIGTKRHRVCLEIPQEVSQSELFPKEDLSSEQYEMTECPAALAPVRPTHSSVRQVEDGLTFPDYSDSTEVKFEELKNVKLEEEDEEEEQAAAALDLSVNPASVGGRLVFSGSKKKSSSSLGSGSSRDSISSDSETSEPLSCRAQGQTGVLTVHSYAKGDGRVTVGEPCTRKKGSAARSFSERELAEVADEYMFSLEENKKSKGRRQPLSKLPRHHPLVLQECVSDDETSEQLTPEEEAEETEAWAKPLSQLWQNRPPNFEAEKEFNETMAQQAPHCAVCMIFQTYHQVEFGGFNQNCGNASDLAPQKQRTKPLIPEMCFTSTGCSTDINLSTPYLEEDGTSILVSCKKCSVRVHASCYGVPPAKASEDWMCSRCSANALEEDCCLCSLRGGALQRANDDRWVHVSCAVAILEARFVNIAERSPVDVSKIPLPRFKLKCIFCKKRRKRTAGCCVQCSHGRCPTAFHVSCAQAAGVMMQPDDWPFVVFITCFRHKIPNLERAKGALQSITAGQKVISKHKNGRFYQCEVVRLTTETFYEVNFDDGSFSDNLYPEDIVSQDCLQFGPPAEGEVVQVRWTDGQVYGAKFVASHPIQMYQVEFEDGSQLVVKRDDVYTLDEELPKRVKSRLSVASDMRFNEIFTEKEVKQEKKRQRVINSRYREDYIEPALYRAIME
# A number is an active result; n = inactive; u = inconclusive; x = no result given; ! = not active in a repeat; [ ] = remark or other dose. Rows were chosen to be rich in hits. Some 10% of all compounds tested hit in one or more screens of this group. Unless noted, calls come from the whole dose curve; as a rule, active = well fitted inhibition curve with a large enough effect; inconclusive = small, poorly fitted or top-dose-only effect; inactive = no such curve, though single readings can be large or run the other way.
SMILES,G9a inh,BAZ2B block,Six1-Eya2 blk,CtBP-E1A inh,HP1b binding inh,JMJD2A Tudor
Oc1ccc(NC(=S)N=Nc2c(O)[nH]c3ccc(Br)cc23)cc1,u,20µM,u,u,u,32µM
Cc1cc(-c2ccc(C)c(S(=O)(=O)NCCCN3CCN(c4ccccc4)CC3)c2)on1,71µM,u,n,x,n,u
COc1ccc(C2c3[nH]c4ccccc4c3CCN2CCCn2cccn2)c(C)c1C (stereo not given),39.8µM,u,n,n,n,u
Cc1cc2cc(CNS(=O)(=O)c3ccccc3)ccc2n1C,50µM,u,n,n,n,u
CC(=O)Nc1ccc(S(=O)(=O)N2CCN(Cc3cccs3)CC2)cc1,18µM,35µM,n,n,32µM,n
CCN(CC)C(=O)Cn1cnc2c1c(=O)n(C)c(=O)n2C,56.2µM,n,n,n,n,n
Cc1ccc(C)c(SCC(=O)OCC(=O)c2ccco2)c1,u,50µM,n,n,u,79µM
CC(C)(C)c1n[nH]c2c1CCCC2,n,n,n,n,n,89µM
CCN(C(=O)CSc1nc2ccccc2n1CC(=O)Nc1ccc(F)cc1F)c1ccccc1,n,n,x,x,n,n
CCOC(=O)Cc1csc(N/N=C/c2ccc(Cl)cc2)n1,x,n,n,n,n,n
CCCOc1ccc(C(O)(CCC)CCN2CCCCC2)cc1 (stereo not given),n,n,n,n,n,n
COc1cc(/C=C2/SC(=S)N(CC(=O)O)C2=O)ccc1OC(=O)c1cccs1,50.1µM,u,n,u,u,u
O=C(NCC(c1cccs1)N1CCOCC1)c1ccc([N+](=O)[O-])cc1 (stereo not given),n,n,n,n,n,n
COc1ccc(C2N(c3ccc(C)cc3)CCN2c2ccc(C)cc2)cc1O,18µM,32µM,u,n,n,28µM
CC(c1nc2ccccc2c(=O)[nH]1)N1CCOCC1 (stereo not given),n[12.7 µM],n,n,n,n,n
O=[N+]([O-])c1cc(CSC2=NCCN2)ccc1O,25µM,u,n,n,n,n[11.4 µM]
O=C1CN(C(=O)c2ccc(Br)o2)C(c2ccc(F)cc2)c2cc(Cl)ccc2N1 (stereo not given),u,u,n,n,n,n
O=C1CCCN1CCCNCC(O)c1ccccc1 (stereo not given),n,u,n,n,u,1µM
COc1ccc(N2CCN(C(=O)c3cn(Cc4ccccc4)nc3-c3cccnc3)CC2)cc1,8.9µM,n,n,n,n,n
Cc1cccc(NC(=O)CNC(=O)Cn2ncc(Cl)c(Cl)c2=O)c1C,x,x,n,n,71µM,45µM
COc1cccc(NC(=O)C2CCN(C(=O)N3CC(C)Oc4ccccc43)CC2)c1 (stereo not given),n,n,x,x,n,n
Cc1cc(=O)[nH]c(SCC(=O)Nc2nnc(SCc3ccccc3)s2)n1,n,n,n,x,n,n[11.4 µM]
NC(Cc1ccccc1)C(O)c1ccco1 (stereo not given),x,x,x,x,n,n
O=C(OCC#CCSc1nnc(-c2ccccc2F)o1)c1ccc(F)cc1,x,x,x,x,x,n
Cc1cc2c(s1)c1cnn(Cc3cc(F)c(F)cc3F)c(=O)c1n2C,x,x,x,x,x,n
SMILES,G9a inh,BAZ2B block,Six1-Eya2 blk,CtBP-E1A inh,HP1b binding inh,JMJD2A Tudor
CCOC(=O)c1c(-c2ccccc2)csc1NC(=O)c1nn(CC)cc1Br,u,n,n,n,n,n
Cc1cccc(OCCOCCN2CCOCC2)c1C,n[12.7 µM],n,n,n,n,n
CCOc1ccc(C(=O)Nc2cc3c(cc2N2CCCC2)n(CC)c(=O)n3CC)cc1OCC,45µM,u,n,n,n,n
S=c1[nH]nc(COc2cccc(Cl)c2)n1Cc1ccccc1,n[12.7 µM],n,n,n,n,n
COc1ccccc1CN1CCN(C(=O)c2ccco2)CC1,22.4µM,u,n,n,50.1µM,1µM
Cc1cccc(NCCC(=O)c2ccc(Br)cc2)c1,n,u,n,n,n,u
CCOC(=O)c1cnc2c(C(F)(F)F)cccc2c1Nc1cccc(C(=O)OC)c1,n,n,x,x,n,n
COc1ccc(S(=O)(=O)NCc2ccc3c(c2)cc(C)n3C)cc1,71µM,n,n,n,n,u
O=c1nc2ccccc2c(NS(=O)(=O)c2ccc(Cl)cc2)n1-c1ccccc1,n[12.7 µM],n,n,n,n,56µM
Nc1c(C(=O)OCC(=O)Nc2cccc([N+](=O)[O-])c2)[nH]c(=O)[nH]c1=O,x,x,u,n,n,79.4µM
CCOc1ccc(C(=O)Nc2cc(NC(=O)c3ccc(OCC)c(Cl)c3)cc(C(=O)O)c2)cc1Cl,u,u,n,n,u,50µM
CC(=O)c1ccc(N2CCN(c3ncnc4onc(C)c34)CC2)cc1,n,n,x,x,n,n
Cc1ccccc1OCCNCC(C)O (stereo not given),14µM,56µM,n,n,u,2.8µM
C=C(C)C(=O)Nc1ccc2c(c1)OCCOCCOCCO2,10µM,11.2µM,u,n,12.6µM,17.8µM
O=C(O)c1cc(Br)ccn1,15.8µM,x,u,n,n,3.16µM
Cc1cc(C(=O)CN2C(=O)NC3(CCCCC3)C2=O)c(C)n1-c1ccc2c(c1)OCO2,n,u,n,n,u,56µM
COc1ccc(C(=O)CCC(=O)Nc2ccc(C)c(Cl)c2)cc1,n,n,x,x,n,n
O=C(/C=C/c1ccco1)NC1CCCC1,u,u,n,n,n,n
COc1ccc(NC(=O)c2cccc(N3C(=O)C4C5CCC(C5)C4C3=O)c2)cc1 (stereo not given),n,n,n,n,n,n
Cn1c(=O)[nH]c2sc3c(c2c1=O)CC(C)(C)OC3,n[12.7 µM],n,n,n,n,n
COc1cccc(N2C(=O)c3ccccc3C2=O)c1,x,x,x,x,x,n
C[C@@H](C(=O)Nc1nc(-c2ccccn2)cs1)N1C(=O)C2CCCCC2C1=O (stereo not given in full),1.4µM,8.9µM,-90,-90,u,50µM
COC(=O)c1sc(N2C(=O)c3oc4ccc(C)cc4c(=O)c3C2c2ccc(OC)cc2)nc1C (stereo not given),n,n,x,x,n,n
COc1ccc(C)c2sc(N(CCN(C)C)C(=O)/C=C/c3cccs3)nc12,x,35µM,n,n,n,u

# Screening data from PubChem BioAssay.
